SMILES strings stand for the structures. Inconclusive results are not listed. Calls of active or inactive are those of the source. The call rests on the fitted dose curve; in most records, active means well fitted cell-killing curve with a large enough effect in the repeat runs; inconclusive means weak or mixed curves, or effect the other way; inactive means no such curve, though single readings can be large or run the other way.
On the % scale 0 is the no-effect control and ±100 the full control effect.

The test is described as follows: qHTS assay to identify small molecule antagonists of the vitamin D receptor (VDR) signaling pathway - cell viability counter screen (AID 743225). Further: nearly all actives have a fitted effect of over 50% in size. As to conditions: VDR-bla HEK293T viability, CellTiter-Glo luminescence, 16 h; series mostly up to 61 µM; viability change, negative = cytotoxic: at the top concentration. The method, boiled down:
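In this counter screen, VDR-bla HEK 293T cells receive test compound plus 3 nM final calcitriol for 16 h at 37C. Room-temperature steps of 2 h with the beta-lactamase substrate, then 30 min with CellTiter-Glo, precede the luminescence read.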
(In general: In qHTS, concentration-response curves come from the screen itself.)
On to `NC(=O)c1cc([N+](=O)[O-])cc([N+](=O)[O-])c1`, for which the “viability change, negative = cytotoxic” value is -2.04% (inactive). Under `CN1CCC(O)(c2ccc(F)cc2)C(C(=O)c2ccc(F)cc2)C1` (stereo not given) stands 6.97% (inactive); under `O=[N+]([O-])c1ccc2c3c(cccc13)CC2`, 6.16% (inactive); under `O=NN1CCCCC1`, -2.54% (inactive). Under `CCCCc1ccc(O)cc1` stands -9.97% (inactive); under `CC(Oc1ccc(Oc2ncc(C(F)(F)F)cc2Cl)cc1)C(=O)O` (stereo not given), -22.8% (inactive); under `Clc1ccccc1N1CCNCC1`, 1.02% (inactive). The same measure for `CC(CC(C#N)(c1ccccc1)c1ccccc1)N(C)C` (stereo not given): -22.5% (inactive); for `CC(Cl)(Cl)[N+](=O)[O-]`: 20.2% (inactive).

On to `OCCBr`, for which the “viability change, negative = cytotoxic” value is 0% (inactive). Take `OC(Cn1cncn1)(c1ccc(F)cc1)c1ccccc1F` (stereo not given): the “viability change, negative = cytotoxic” value was 3% (inactive). For the compound `N#CC(Cl)(Cl)Cl`, the “viability change, negative = cytotoxic” value is 1.36% (inactive). Under `CCCCOC(=O)c1ccccc1C(=O)O` stands -16.9% (inactive). Turning to `N#Cc1c(Cl)cccc1Cl`, the “viability change, negative = cytotoxic” value was 3.91% (inactive). Regarding `CC(=O)Nc1cc([As](=O)(O)O)ccc1O`, the “viability change, negative = cytotoxic” value was 2.43% (inactive).

With `COP(N)(=S)Oc1ccccc1C(=O)OC(C)C` (stereo not given), the “viability change, negative = cytotoxic” value was -0.193% (inactive).

For `CC1CCC(=O)O1` (stereo not given), the “viability change, negative = cytotoxic” value is -2.48% (inactive).

As to `CNC(=O)Oc1ccc(N(C)C)c(C)c1`, the “viability change, negative = cytotoxic” value was 0.248% (inactive). On to `O=[N+]([O-])c1cccc(O)c1`, for which the “viability change, negative = cytotoxic” value is -2.76% [at 78.8 µM] (inactive). Regarding `CNC(=O)Oc1c(C(C)(C)C)cc(C)cc1C(C)(C)C`, the “viability change, negative = cytotoxic” value was 10.4% (inactive). As to `C[N+](C)=CCl`, the “viability change, negative = cytotoxic” value was 4.91% (inactive). As for `COCC(=O)N(c1c(C)cccc1C)N1CCOC1=O`, the “viability change, negative = cytotoxic” value is -0.0837% (inactive). The same measure for `Cc1ncc2n1-c1ccc(Cl)cc1C(c1ccccc1F)=NC2`: 0.374% (inactive).

With `O=CNC(N1CCN(C(NC=O)C(Cl)(Cl)Cl)CC1)C(Cl)(Cl)Cl` (stereo not given), the “viability change, negative = cytotoxic” value is 7.75% (inactive). Under `CCOC(=O)CP(=O)(OCC)OCC` stands 8.07% (inactive).

Turning to `C#C[C@]1(O)C=C[C@H]2[C@@H]3CCC4=CC(=O)CC[C@@H]4[C@H]3CC[C@@]21CC`, the “viability change, negative = cytotoxic” value is -0.115% (inactive). For the compound `O=C(Nc1ccccc1)N(Cc1ccc(Cl)cc1)C1CCCC1`, the “viability change, negative = cytotoxic” value is -17.4% (inactive).

Regarding `C[C@@H]1CN(C2CCC(C#N)(c3ccc(F)cc3)CC2)CC[C@]1(C(=O)O)c1ccccc1` (stereo not given in full), the “viability change, negative = cytotoxic” value is 0.605% (inactive). For the compound `C[C@]12CC[C@H]3[C@@H](CC=C4C[C@@H](O)CC[C@@]43C)[C@@H]1CC[C@@H]2O`, the “viability change, negative = cytotoxic” value is 0.705% (inactive).

As to `O=C(Oc1ccc(Br)cc1)N1CCN2CCC1CC2`, the “viability change, negative = cytotoxic” value is -6.79% (inactive). Take `CN/C(=N\[N+](=O)[O-])NCC1CCOC1` (stereo not given): the “viability change, negative = cytotoxic” value is 3.82% (inactive).

For the compound `CN1CCN(C(=O)O[C@H]2c3nccnc3C(=O)N2c2ccc(Cl)cn2)CC1`, the “viability change, negative = cytotoxic” value is 4.5% (inactive). Regarding `CCC/C(=N\OCC)C1=C(O)CC(CC(C)SCC)CC1=O` (stereo not given), the “viability change, negative = cytotoxic” value was -0.721% [at 78.8 µM] (inactive).

Take `COC(=O)C1=CCCN(C)C1`: the “viability change, negative = cytotoxic” value is 8.21% (inactive). Consider `CCC(C)n1c(=O)[nH]c(C)c(Br)c1=O` (stereo not given), for which the “viability change, negative = cytotoxic” value was -11% (inactive).

The values are drawn from PubChem BioAssay (Tox21).
